# PubChem BioAssay (NCI)
# This is part of a sample that, as a whole, favours compounds with a hit. Of some 83,000 tested, about 20% had one in any assay.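 Single-dose data. Exposure time 48 hours. Values below 10 considered active.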 Values without a mark were called inactive. Activity calls are given as the source filed them.
# Tested on: SF-268 CNS
# Experiment: NCI-60 one-dose screen, 48 h (100 = growth as untreated, 0 = no growth, -100 = all killed)
# Details: 10 µM unless noted
row,SMILES,growth [%]
1,CCC(Br)(CC)C(=O)c1ccc(OCC(=O)O)c(Cl)c1Cl,100
2,Oc1c(CNCCNCc2cc(Cl)cc(Cc3ccccc3)c2O)cc(Cl)cc1Cc1ccccc1,18.6
3,CCc1ccc(-c2ccc(COc3ccc(CC4SC(=O)NC4=O)cc3)cc2)cc1 (stereo not given),76.7
4,Cn1cc(-c2noc(-c3cn(C)c4ncc(F)cc34)n2)c2ccccc21,71.4
5,Clc1ccc2nc(-c3ccc(-c4ccc(/C=N/NC5=NCCN5)cc4)s3)cn2c1,94.2
6,CC(C)CCSc1nc(N)nc2nc[nH]c12,108

# Tested on: SF-295 CNS
# Experiment: as above
# Details: 10 µM unless noted
row,SMILES,growth
1,O=C(COc1cccc(/C=C2\Oc3ccccc3C2=O)c1)c1ccc([N+](=O)[O-])cc1,197%
2,CC[C@]12C=CCN3CC[C@@]4(c5ccc(OC)cc5N(C)[C@H]4[C@@](O)(C(=O)OC)[C@@H]1OC(=O)CCC(=O)N[C@H](Cc1c[nH]c4ccccc14)C(=O)OC)[C@@H]32,-38.4% [100 µM] (active)
3,C=C(C)[C@@H]1CC[C@]2(C(N)=O)CC[C@]3(C)[C@H](CC[C@@H]4[C@@]5(C)C/C(=C/c6cccnc6)[C@H](O)C(C)(C)[C@@H]5CC[C@]43C)[C@@H]12,23.9% [100 µM]
4,CSc1nc2sc3cc(Cl)c(Cl)cc3n2c(=N)c1C#N,99%
5,COc1ccc(/C=C2\N=C(Nc3ccccc3)N(NC(=O)c3ccccn3)C2=O)cc1,98.2%
6,O=C(NCCCNC(=O)OCc1ccc2cccc(O)c2n1)OCc1ccc2cccc(O)c2n1,38.7%
7,COc1cc(C(=O)/C=C/c2c(-c3ccc(F)cc3)nc3sccn23)cc(OC)c1OC,3.82% (active)
8,CCCCCCCCCCCCNC(=S)N/N=C/c1ccccc1O,70.7%
9,CCCc1cc2cc(-n3nc(C)c4c3CC(C)(C)CC4=O)cc(NC3CCSCC3)c2c(=O)[nH]1,62.2%
10,COc1ccc(-c2cc(-c3ccc(OC)c(OC)c3)nc(SCCCCCC(=O)NO)n2)cc1,72.9%
11,CCC(C)[C@H](NC(=O)NC(=O)NC(=O)CI)C(=O)OC (stereo not given in full),89.4%
12,CCN(CC)c1ccc(/C=C/c2ccc3cc(C)ccc3[n+]2CC)cc1,-22% (active)
13,N/C(=N\c1nc2ccccc2[nH]1)NC(=O)Cc1cccc2ccccc12,98.7%
14,CC1(C)CC[C@]2(C(N)=O)CC[C@]3(C)C(=CC[C@@H]4[C@@]5(C)C/C(=C/c6ccncc6)C(=O)C(C)(C)[C@@H]5CC[C@]43C)[C@@H]2C1,-64.4% [100 µM] (active)
15,Cc1ccc(C2=C/C(=C/c3ccc(Br)cc3)C(=O)N2CCc2ccc(S(N)(=O)=O)cc2)cc1,101%
16,Cc1ccc(NCCN2CCCCC2)c2c(=O)c3ccccc3sc12,39%
17,CC1(C)CC(=O)c2c(ccc(C(=O)C[C@@H](N)CO)c2N)O1,21.2%
18,CCCCC1COc2cccc3c2N1C=C/C3=C\C(=O)n1ccc2ccccc21 (stereo not given),80.7%
19,CC(C)CSc1ncnc2nc[nH]c12,103%
20,CC1(C)CC[C@]2(C(=O)O)CC[C@]3(C)C(=CC[C@@H]4[C@@]5(C)C/C(=C/c6cccnc6)[C@H](O)C(C)(C)[C@@H]5CC[C@]43C)[C@@H]2C1,-7.25% [100 µM] (active)
21,COc1ccc(C=C2c3ccccc3-c3ccccc32)cc1,31.7%
22,C#C[C@]1(O)CC[C@H]2[C@@H]3CC=C4c5nc(Nc6ccc(OC)cc6OC)sc5CC[C@]4(C)[C@H]3CC[C@@]21C,-66.3% (active)
23,CCOC(=O)c1nn(C2CCCCO2)c2ccc(NC(=O)CSc3nc4ccccc4c(=O)[nH]3)cc12 (stereo not given),97.6%
24,O=c1[nH]cnc2c1ccn2C1OC(CO)C(O)C1O (stereo not given),69.2%
25,CCOC(=O)C(=Cc1ccccc1[N+](=O)[O-])C(=O)OCC,95.5%
26,Cc1cc(C)c(S(=O)(=O)/N=c2/n(-c3ccccc3)nc3n2CCN3C2=NCCN2)c(C)c1,95.8%
27,COC(=O)c1cc2c(=O)[nH]cc3c2c(n1)CCC3,112%
28,Cn1cc(-c2noc(C(=O)c3cn(C)c4ncccc34)n2)c2ccccc21,101%
29,O=c1cc(-c2ccccc2)oc2cc(OCc3cn(Cc4ccc(F)cc4)nn3)cc(O)c12,10.4% [100 µM]
